Data published in PubChem BioAssay (Tox21).
“And” between values parts separate entries of the source, which are not always exact repeats. Identical values can stand only once. Inconclusive results are not listed. Entries that show only a call come without a potency. Where a structure was tested more than once in an assay, its records may differ in their call. The source made the active and inactive calls. Unless noted, calls come from the whole dose curve; as a rule, active = well fitted curve in the direction sought with a large enough effect in the repeat runs; inconclusive = weak or mixed curves; inactive = no such curve, though single readings can be large; an effect the other way counts as inactive or inconclusive.

Tests used:
[1] = biological target: Thyrotropin-releasing hormone receptor (Homo sapiens) (UniProt P34981); test: qHTS assay to identify small molecule agonists of the thyrotropin-releasing hormone receptor (TRHR) signaling pathway (AID 1346891; calls by dose curve; note: series mostly up to about 58 µM)
Thyrotropin-releasing hormone receptor (Homo sapiens), sequence (P34981 whole entry, looked up): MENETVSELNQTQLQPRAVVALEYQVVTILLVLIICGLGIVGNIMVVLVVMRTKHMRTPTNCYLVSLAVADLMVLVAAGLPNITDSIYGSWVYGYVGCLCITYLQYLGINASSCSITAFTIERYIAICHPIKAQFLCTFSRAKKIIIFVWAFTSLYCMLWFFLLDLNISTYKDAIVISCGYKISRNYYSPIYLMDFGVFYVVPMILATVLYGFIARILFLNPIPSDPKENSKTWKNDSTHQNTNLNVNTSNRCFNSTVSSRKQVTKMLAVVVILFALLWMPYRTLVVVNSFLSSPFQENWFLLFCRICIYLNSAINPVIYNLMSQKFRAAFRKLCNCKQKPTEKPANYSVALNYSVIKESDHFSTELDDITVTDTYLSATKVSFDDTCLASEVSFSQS
Outline: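 Agonist-mode intracellular calcium readout: kinetic fluorescence over 3 min at 1 s intervals after compound addition to TRHR-HEK293 cells (18 h seeded, 2 h dye-loaded at 37 C). Fifteen concentrations, triplicates.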

[2] = Human pregnane X receptor (PXR) small molecule agonists, qHTS cell viability counter screen (AID 1346977); note: nearly all actives have a fitted effect of over 50% in size; note: potency is the fitted concentration of half-maximal effect
Outline: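 Same-well viability read: CellTiter-Fluor added after 23 hr compound exposure, fluorescence measured 1 hr later. Cells were PXR-Luc HepG2 seeded at 2,000/well in 5% charcoal-stripped FBS medium, rested 5 hr before dosing at 37 C.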

[3] = Caspase-3/7 induction in HepG2 cells by small molecules, qHTS assay (AID 1346978); note: nearly all actives have a fitted effect of over 15% in size
Outline: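 Caspase-3/7 induction was measured by Caspase-Glo 3/7 luminescence (30 min, room temperature) after a 17 hr compound exposure of wild-type HepG2 cells seeded at 2,000 per well and pre-incubated 5 hr.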

[4] = Caspase-3/7 induction in CHO-K1 cells by small molecules, qHTS cell viability counter screen (AID 1346979); note: nearly all actives have a fitted effect of over 35% in size; note: potency is the fitted concentration of half-maximal effect
Outline: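 Cytotoxicity counter screen: CellTiter-Fluor added to compound-treated wild-type CHO-K1 cells at 16 h (37C, 5% CO2), fluorescence measured 1 h later; same wells as caspase-3/7 measurement.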

[5] = Caspase-3/7 induction in CHO-K1 cells by small molecules, qHTS assay (AID 1346980); note: nearly all actives have a fitted effect of over 15% in size
Outline: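 Luminescent Caspase-Glo 3/7 read (30min, room temperature) quantified apoptosis induction. Cells were wild-type CHO-K1, treated with compound for 17hr at 37 C and 5% CO2.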

[6] = Caspase-3/7 induction in HepG2 cells by small molecules, qHTS cell viability counter screen (AID 1346981); note: series mostly up to about 92 µM; nearly all actives have a fitted effect of over 30% in size
Outline: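 Counter screen for cytotoxicity: HepG2 exposed 16 hr to compounds, then CellTiter-Fluor viability signal (fluorescence, 1 hr reagent incubation).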

[7] = biological target: Nuclear receptor subfamily 1 group I member 2 (Homo sapiens) (UniProt O75469); test: Human pregnane X receptor (PXR) small molecule agonists, qHTS assay (AID 1346982); note: nearly all actives have a fitted effect of over 35% in size; note: potency is the fitted concentration of half-maximal effect
Nuclear receptor subfamily 1 group I member 2 (Homo sapiens), sequence (O75469 whole entry, looked up): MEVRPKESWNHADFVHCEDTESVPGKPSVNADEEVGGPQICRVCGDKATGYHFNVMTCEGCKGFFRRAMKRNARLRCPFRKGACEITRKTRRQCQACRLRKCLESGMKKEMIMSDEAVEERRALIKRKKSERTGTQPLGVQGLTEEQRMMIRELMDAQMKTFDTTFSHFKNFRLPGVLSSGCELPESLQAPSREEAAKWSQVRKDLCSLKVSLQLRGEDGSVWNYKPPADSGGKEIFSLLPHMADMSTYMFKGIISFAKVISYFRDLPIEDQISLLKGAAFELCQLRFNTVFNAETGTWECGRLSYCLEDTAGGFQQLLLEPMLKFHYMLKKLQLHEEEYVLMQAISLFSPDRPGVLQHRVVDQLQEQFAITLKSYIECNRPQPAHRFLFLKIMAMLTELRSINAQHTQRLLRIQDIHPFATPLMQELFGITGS
Outline: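 Luminescence (ONE-Glo, 30 min RT) after 24 hr compound exposure of PXR-Luc HepG2 cells; cells rested 5 hr post-plating in 5% charcoal-stripped FBS medium.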

[8] = biological target: Cytochrome P450 2C9 (Homo sapiens) (UniProt P11712); test: Cytochrome P450 Family 2 Subfamily C Member 9 (CYP2C9) small molecule antagonists: luciferase reporter qHTS assay (AID 1671198); note: nearly all actives have a fitted effect of over 50% in size; note: potency is the fitted concentration of half-maximal effect
Cytochrome P450 2C9 (Homo sapiens), sequence (P11712 whole entry, looked up): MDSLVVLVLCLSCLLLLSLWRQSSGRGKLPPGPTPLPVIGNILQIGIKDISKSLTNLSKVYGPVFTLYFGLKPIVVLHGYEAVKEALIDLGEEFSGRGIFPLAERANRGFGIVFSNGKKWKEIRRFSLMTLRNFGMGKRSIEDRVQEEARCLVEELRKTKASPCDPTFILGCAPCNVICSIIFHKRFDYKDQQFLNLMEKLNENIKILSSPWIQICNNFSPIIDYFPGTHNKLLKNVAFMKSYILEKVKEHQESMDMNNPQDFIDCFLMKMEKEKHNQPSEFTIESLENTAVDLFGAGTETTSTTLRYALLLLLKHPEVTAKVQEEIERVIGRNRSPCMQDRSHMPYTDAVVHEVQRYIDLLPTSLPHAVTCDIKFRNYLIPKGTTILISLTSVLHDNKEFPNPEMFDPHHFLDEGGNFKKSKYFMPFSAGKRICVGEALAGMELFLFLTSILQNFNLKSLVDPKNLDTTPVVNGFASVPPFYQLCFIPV
Outline: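 Enzyme-substrate mix preincubated with compound 10 min at room temperature; reaction started with NADPH regeneration solution, 1 h 37C. Luminescent luciferin product read after 20 min detection reagent.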

[9] = biological target: Voltage-gated inwardly rectifying potassium channel KCNH2 (Homo sapiens) (UniProt Q12809); test: Human Ether-a-go-go-Related Gene (hERG) channel small molecule antagonists: fluorescence cell-based qHTS assay (AID 1671200); note: series mostly up to about 77 µM; nearly all actives have a fitted effect of over 50% in size
Voltage-gated inwardly rectifying potassium channel KCNH2 (Homo sapiens), sequence (Q12809 whole entry, looked up): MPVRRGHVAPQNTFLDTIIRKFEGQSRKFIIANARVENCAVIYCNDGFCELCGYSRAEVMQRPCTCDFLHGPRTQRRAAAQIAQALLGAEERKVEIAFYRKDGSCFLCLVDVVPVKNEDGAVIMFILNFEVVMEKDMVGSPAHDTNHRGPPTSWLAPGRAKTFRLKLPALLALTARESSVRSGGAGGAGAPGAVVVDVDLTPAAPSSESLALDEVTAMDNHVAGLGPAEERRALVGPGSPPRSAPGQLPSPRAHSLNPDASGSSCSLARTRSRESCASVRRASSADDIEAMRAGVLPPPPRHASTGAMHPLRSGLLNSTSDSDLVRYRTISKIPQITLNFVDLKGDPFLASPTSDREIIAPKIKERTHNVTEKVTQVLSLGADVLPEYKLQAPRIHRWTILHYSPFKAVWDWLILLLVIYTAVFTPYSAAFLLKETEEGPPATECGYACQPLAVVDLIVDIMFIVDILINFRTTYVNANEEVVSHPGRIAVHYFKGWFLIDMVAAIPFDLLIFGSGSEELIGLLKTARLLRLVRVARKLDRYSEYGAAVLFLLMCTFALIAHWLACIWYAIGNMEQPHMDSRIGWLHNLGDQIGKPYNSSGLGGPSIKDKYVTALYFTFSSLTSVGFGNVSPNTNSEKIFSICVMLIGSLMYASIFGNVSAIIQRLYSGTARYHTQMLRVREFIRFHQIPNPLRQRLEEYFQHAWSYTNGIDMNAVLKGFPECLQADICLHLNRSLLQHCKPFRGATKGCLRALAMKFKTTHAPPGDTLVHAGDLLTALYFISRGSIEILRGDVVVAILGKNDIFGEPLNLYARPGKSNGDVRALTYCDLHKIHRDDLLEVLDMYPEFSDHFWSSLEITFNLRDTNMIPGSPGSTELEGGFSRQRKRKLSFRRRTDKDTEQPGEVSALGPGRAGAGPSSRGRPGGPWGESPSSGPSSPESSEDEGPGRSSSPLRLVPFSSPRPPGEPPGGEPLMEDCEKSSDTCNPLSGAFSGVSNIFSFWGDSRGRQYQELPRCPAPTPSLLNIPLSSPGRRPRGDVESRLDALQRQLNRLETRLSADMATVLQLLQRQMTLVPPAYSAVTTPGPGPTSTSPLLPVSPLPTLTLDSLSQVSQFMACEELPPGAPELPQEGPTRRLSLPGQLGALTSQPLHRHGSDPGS
Outline: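 Thallium flux as potassium surrogate: FluxOR II dye loaded 1 h at room temperature into hERG-expressing U2OS cells, then stimulus buffer added after 10 min. Kinetic 480 nm excitation/540 nm emission read, 2 min.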

[10] = biological target: Cytochrome P450 3A4 (Homo sapiens) (UniProt P08684); test: Cytochrome P450 Family 3 Subfamily A Member 4 (CYP3A4) small molecule antagonists: luciferase reporter qHTS assay (AID 1671201); note: nearly all actives have a fitted effect of over 50% in size; note: potency is the fitted concentration of half-maximal effect
Cytochrome P450 3A4 (Homo sapiens), sequence (P08684 whole entry, looked up): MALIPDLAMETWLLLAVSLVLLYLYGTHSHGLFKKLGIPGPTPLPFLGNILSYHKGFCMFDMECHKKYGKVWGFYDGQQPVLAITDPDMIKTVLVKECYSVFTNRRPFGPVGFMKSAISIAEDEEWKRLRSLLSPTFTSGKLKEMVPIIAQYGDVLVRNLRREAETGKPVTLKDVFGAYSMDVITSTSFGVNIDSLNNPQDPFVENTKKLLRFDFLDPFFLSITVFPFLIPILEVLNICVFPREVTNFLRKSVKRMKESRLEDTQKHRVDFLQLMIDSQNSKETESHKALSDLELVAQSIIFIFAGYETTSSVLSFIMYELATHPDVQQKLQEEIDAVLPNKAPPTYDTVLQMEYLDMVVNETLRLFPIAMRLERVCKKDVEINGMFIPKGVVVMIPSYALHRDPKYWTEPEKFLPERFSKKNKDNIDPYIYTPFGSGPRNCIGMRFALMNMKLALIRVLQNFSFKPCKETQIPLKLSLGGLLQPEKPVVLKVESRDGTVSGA
Outline: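 Recombinant human CYP3A4 converts a proluciferin substrate to luciferin over 1 h at room temperature after NADPH regeneration solution is added (compound preincubated 10 min); detection reagent stops reaction, luminescence read 20 min later as relative units.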

[11] = biological target: Nuclear receptor subfamily 1 group I member 2 (Rattus norvegicus) (UniProt Q9R1A7); test: Rat pregnane X receptor (rPXR) activation by small molecules, qHTS assay (AID 1346983); settings: rPXR luciferase reporter cells, One-Glo luminescence, 24 h; stronger effect = higher value; note: nearly all actives have a fitted effect of over 20% in size
Nuclear receptor subfamily 1 group I member 2 (Rattus norvegicus), sequence (Q9R1A7 whole entry, looked up): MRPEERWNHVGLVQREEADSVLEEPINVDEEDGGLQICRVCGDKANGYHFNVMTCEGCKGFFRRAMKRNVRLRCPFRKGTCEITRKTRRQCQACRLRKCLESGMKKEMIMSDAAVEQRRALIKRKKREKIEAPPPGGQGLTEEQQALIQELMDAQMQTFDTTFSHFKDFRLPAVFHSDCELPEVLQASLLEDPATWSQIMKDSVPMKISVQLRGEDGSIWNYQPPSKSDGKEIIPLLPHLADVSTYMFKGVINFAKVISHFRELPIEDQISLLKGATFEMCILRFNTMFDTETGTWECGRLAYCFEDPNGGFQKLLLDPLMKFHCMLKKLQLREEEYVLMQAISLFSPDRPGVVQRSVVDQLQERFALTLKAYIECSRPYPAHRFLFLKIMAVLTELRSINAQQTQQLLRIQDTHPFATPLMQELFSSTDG
Outline: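 Luminescent readout (One-Glo luciferase, 30 min room temperature) followed 24 hr compound treatment at 37 C of rPXR cells plated 2,000 per well and preincubated 5hr; qHTS format with compounds delivered in DMSO.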

[12] = biological target: Nuclear receptor subfamily 1 group I member 2 (Homo sapiens) (UniProt O75469); test: Human pregnane X receptor (PXR) activation by small molecules, qHTS assay (AID 1346985); note: nearly all actives have a fitted effect of over 40% in size
Outline: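 DPX-2 cells (HepG2 co-transfected with a PXR response element and a CYP3A4-promoter luciferase construct) were seeded at 2,000 per well, rested 5 hr at 37C, then exposed to DMSO-dissolved compounds for 24 hr. Activation was read as luciferase luminescence.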

[13] = biological target: Cytochrome P450 2D6 (Homo sapiens) (UniProt P10635); test: Cytochrome P450 Family 2 Subfamily D Member 6 (CYP2D6) small molecule antagonists: luciferase reporter qHTS assay (AID 1671196); note: nearly all actives have a fitted effect of over 50% in size; note: potency is the fitted concentration of half-maximal effect
Cytochrome P450 2D6 (Homo sapiens), sequence (P10635 whole entry, looked up): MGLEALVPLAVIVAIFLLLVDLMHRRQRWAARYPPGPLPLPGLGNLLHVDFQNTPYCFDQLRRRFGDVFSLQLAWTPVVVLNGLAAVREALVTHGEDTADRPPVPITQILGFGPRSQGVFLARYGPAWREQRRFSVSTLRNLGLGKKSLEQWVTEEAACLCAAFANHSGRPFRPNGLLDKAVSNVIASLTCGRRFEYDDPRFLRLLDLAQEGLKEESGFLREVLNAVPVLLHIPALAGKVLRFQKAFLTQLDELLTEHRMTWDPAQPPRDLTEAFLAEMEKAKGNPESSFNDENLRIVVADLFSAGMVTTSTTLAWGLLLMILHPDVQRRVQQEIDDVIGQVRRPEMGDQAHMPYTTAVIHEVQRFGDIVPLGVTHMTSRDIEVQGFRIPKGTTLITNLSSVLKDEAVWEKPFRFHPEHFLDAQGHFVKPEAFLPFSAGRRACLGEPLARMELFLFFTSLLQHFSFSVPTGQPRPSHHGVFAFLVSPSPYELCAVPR
Outline: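 Inhibition of CYP2D6 was gauged by loss of luminescence, since light produced tracks the luciferin generated from a proluciferin substrate. A 10 min room-temperature preincubation preceded 1 h NADPH-supported turnover.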

[14] = biological target: Cytochrome P450 2C19 (Homo sapiens) (UniProt P33261); test: Cytochrome P450 Family 2 Subfamily C Member 19 (CYP2C19) small molecule antagonists: luciferase reporter qHTS assay (AID 1671197); note: nearly all actives have a fitted effect of over 65% in size; note: potency is the fitted concentration of half-maximal effect
Cytochrome P450 2C19 (Homo sapiens), sequence (P33261 whole entry, looked up): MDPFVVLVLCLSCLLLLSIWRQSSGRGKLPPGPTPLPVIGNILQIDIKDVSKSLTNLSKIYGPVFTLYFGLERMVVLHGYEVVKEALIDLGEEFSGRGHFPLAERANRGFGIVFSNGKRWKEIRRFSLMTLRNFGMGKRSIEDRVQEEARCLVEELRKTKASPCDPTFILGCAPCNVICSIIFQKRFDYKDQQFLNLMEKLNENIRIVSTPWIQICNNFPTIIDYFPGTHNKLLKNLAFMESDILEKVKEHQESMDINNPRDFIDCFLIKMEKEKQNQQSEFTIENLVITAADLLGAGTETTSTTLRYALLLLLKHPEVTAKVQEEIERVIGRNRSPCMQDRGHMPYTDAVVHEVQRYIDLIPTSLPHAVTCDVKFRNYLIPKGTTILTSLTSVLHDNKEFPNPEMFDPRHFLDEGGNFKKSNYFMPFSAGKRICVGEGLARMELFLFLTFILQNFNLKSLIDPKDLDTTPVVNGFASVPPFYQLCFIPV
Outline: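 Luminescent readout of CYP2C19 activity: luciferin product detected 20 min after adding detection reagent. Before that, compound and enzyme-substrate mix preincubated 10 min at room temperature; NADPH-regenerating system started a 1 h, 37C reaction. Ketoconazole as positive control.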

[15] = biological target: Cytochrome P450 1A2 (Homo sapiens) (UniProt P05177); test: Cytochrome P450 Family 1 Subfamily A Member 2 (CYP1A2) small molecule antagonists: luciferase reporter qHTS assay (AID 1671199); note: nearly all actives have a fitted effect of over 50% in size; note: potency is the fitted concentration of half-maximal effect
Cytochrome P450 1A2 (Homo sapiens), sequence (P05177 whole entry, looked up): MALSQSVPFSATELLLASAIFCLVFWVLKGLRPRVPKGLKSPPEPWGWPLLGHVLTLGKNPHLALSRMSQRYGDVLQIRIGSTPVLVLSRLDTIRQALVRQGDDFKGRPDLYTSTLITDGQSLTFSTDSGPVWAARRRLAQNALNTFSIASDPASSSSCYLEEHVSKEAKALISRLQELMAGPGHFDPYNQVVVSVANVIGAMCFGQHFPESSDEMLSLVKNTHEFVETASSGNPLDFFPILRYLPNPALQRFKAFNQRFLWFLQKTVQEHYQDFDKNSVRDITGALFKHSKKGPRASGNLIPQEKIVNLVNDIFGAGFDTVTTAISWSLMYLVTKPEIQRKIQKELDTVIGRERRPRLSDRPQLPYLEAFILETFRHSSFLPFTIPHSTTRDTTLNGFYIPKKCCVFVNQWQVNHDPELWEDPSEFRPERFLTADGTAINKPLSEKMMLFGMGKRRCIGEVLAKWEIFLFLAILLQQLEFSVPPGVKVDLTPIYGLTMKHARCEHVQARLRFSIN
Outline: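 Signal from luciferin formed by CYP1A2 from a proluciferin substrate is read as luminescence, expressed in relative luminescence units. Compounds sit with enzyme 10 min, NADPH-driven reaction runs 1 h, all at room temperature.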

Structure (SMILES)	outcome [1]	Potency [2]	Potency [3]	Potency [4]	outcome [5]	Potency [6]	Potency [7]	Potency [8]	outcome [9]	Potency [10]	max activation [11]	Potency [12]	Potency [13]	Potency [14]	Potency [15]
COc1ccc2[nH]cc(CCNC(C)=O)c2c1	inactive	inactive	inactive	inactive	inactive	inactive	62.1 µM (active)	32.2 µM (active) and 35.6 µM (active)	inactive	inactive	–	–	–	–	–
c1ccc2[nH]ccc2c1	inactive	17.8 µM (active) and inactive	inactive	6.01 µM (active) and inactive	inactive	inactive	inactive	35 µM (active) and inactive	inactive	inactive	-4.01% (inactive)	inactive	inactive	49.4 µM (active) and inactive	35 µM (active) and 35.6 µM (active) and 17.4 µM (active)
O=C(O)c1cccnc1	inactive	inactive	inactive	inactive	inactive	inactive	–	–	inactive	–	–	–	–	–	–
CCCCC1C(=O)N(c2ccccc2)N(c2ccccc2)C1=O	inactive	inactive	inactive	inactive	inactive	inactive	27.1 µM (active) and 24.3 µM (active)	9.96 µM (active) and 31.7 µM (active) and 17.4 µM (active)	inactive	–	–	–	inactive	5.6 µM (active) and 25.2 µM (active)	inactive
O=C(O)CCCCC(=O)O	inactive	inactive	inactive	inactive	inactive	–	inactive	inactive	inactive	inactive	-1.24% (inactive)	inactive	inactive	inactive	inactive
O=S(=O)(O)c1ccc2cc(O)ccc2c1	inactive	inactive	inactive	inactive	inactive	inactive	inactive	inactive	inactive	inactive	–	–	inactive	inactive and 71.6 µM (active) and 79.6 µM (active)	inactive and 39.9 µM (active)
C/C=C/c1ccc(OC)cc1	inactive	inactive	inactive	inactive	inactive	–	inactive	inactive and 13.8 µM (active)	inactive	–	-1.43% (inactive)	inactive	inactive	inactive and 21.9 µM (active)	inactive and 17.4 µM (active)
CC(O)CO (stereo not given)	inactive	inactive	inactive	inactive	inactive	–	inactive	inactive	inactive	27.2 µM (active) and inactive	1.42% (inactive)	inactive	inactive and 1.56 µM (active)	inactive	inactive
NC(=O)NC1NC(=O)NC1=O (stereo not given)	inactive	inactive	inactive	inactive	inactive	–	–	inactive	inactive	–	-1.54% (inactive)	–	35.2 µM (active) and inactive	inactive	–
CCCN(CCC)S(=O)(=O)c1ccc(C(=O)O)cc1	inactive	inactive	inactive	inactive	inactive	–	–	inactive	inactive	–	–	–	inactive	inactive	inactive
CCCNC(=O)NS(=O)(=O)c1ccc(Cl)cc1	–	inactive	inactive	inactive	inactive	–	inactive	39.7 µM (active) and 35.6 µM (active)	inactive	inactive	–	–	inactive	inactive	inactive and 15.5 µM (active)
Nc1ccc(S(=O)(=O)Nc2nccs2)cc1	–	inactive	inactive	inactive	inactive	–	inactive	inactive	inactive	inactive	–	–	inactive	inactive	inactive
O=C(O)c1cccc([N+](=O)[O-])c1	inactive	inactive	inactive	inactive	inactive	–	–	inactive	inactive	inactive	–	–	inactive	inactive	inactive
C[C@]12C=CC(=O)C=C1CC[C@@H]1[C@@H]2[C@@H](O)C[C@@]2(C)[C@H]1CC[C@]2(O)C(=O)CO	–	inactive	inactive	inactive	inactive	inactive	inactive	62.4 µM (active) and inactive	inactive	inactive	–	inactive	inactive	78.6 µM (active) and inactive	inactive
Cn1c(=O)c2[nH]cnc2n(C)c1=O	inactive	inactive	inactive	inactive	inactive	–	inactive	–	–	inactive	–	–	inactive	inactive	inactive
Nc1ccc(S(=O)(=O)c2ccc(N)cc2)cc1	inactive	inactive	inactive	inactive	inactive	–	inactive	inactive	inactive	inactive	–	–	inactive	–	inactive
